The values below come from PubChem BioAssay AID1851 (National Center for Advancing Translational Sciences (NCATS), 2009).

Each structure is given as a SMILES string. In all, about 16,000 compounds went through this assay and about 5,700 (36%) were called active. Inconclusive results (about 24%) are left out. The list shows a part of the results. A number with no mark means an inactive call. The call rests on the fitted dose curve; in most records, active means well fitted curve in the direction sought with a large enough effect; inconclusive means small, poorly fitted or top-dose-only effect, or effect the other way; inactive means no such curve, though single readings can be large or run the other way.

In general, AC50 refers to the midpoint of the concentration-response curve, whichever way the signal moves.
On the % scale 0 is the no-effect control and ±100 the full control effect.

Cytochrome P450 1A2 (Homo sapiens), sequence (P05177 whole entry, looked up): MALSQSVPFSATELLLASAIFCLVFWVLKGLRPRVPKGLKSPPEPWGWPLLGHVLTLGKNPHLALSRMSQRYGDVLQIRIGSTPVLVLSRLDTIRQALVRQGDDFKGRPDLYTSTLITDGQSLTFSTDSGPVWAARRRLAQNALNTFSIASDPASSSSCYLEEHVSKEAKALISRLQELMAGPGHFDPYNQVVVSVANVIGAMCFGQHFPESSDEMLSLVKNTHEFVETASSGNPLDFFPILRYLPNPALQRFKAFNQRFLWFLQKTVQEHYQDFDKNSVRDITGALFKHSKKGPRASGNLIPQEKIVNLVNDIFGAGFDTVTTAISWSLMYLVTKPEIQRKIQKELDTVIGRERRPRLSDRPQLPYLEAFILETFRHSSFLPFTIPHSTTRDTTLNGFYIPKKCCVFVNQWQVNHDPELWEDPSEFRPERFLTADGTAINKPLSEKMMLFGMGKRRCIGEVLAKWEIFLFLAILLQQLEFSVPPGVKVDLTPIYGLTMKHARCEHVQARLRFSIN

This assay has as its target Cytochrome P450 1A2 (Homo sapiens) (UniProt P05177). Kind of assay: Cytochrome panel assay with activity outcomes. Particulars: recombinant CYP, pro-luciferin dealkylation, luminescence, p450-cyp1a2; series mostly up to 57.1 µM; activity, negative = inhibition: at the top concentration.
For `CCOCCCNC(=O)C1CCN(S(=O)(=O)N2CC(C)CC(C)C2)CC1` (configuration not stated), the “activity, negative = inhibition” value was -3.01%. Regarding `CC(C)(C)CC(C)(C)c1ccc(O)c(C[N+](C)(C)[O-])c1`, the activity, negative = inhibition was -17.9% [at 2.29 µM]. With `O=C(NC(=S)Nc1ccc(Br)cn1)c1cncc(Br)c1`, the AC50 was 0.282 µM (active). Consider `CC1(C)SC(=S)N(Cc2ccc3c(c2)OCO3)C1N(O)C(=O)NC1CCCCC1` (configuration not stated), for which the “activity, negative = inhibition” value was -27.1%. With `Cc1cccc(NC(=O)CCCN2C(=O)c3cccc4cccc(c34)C2=O)c1`, the AC50 is 6.31 µM (active). For the molecule `Cc1ccc(C)c(N(CC(=O)NC2CCCC2)C(=O)c2cc3cc4cccc(C)c4nc3s2)c1`, the “activity, negative = inhibition” value is -13.8%. Regarding `COc1ccc(N2C(=O)CSC2c2cccc(F)c2)c(OC)c1` (configuration not stated), the “activity, negative = inhibition” value is -16.7%. Regarding `COCCNc1cc(-c2c(C)noc2C)ncn1`, the half-maximal activity concentration (AC50) is 10 µM (active).

Consider `O=[N+]([O-])C(/C=C(\Cl)[N+](=O)[O-])=C1N(Cc2ccc(Cl)nc2)CCN1Cc1ccc(Cl)nc1`, for which the “activity, negative = inhibition” value is -20%. Take `COc1ccc(C(=O)Nc2cc(OC)cc(OC)c2)cc1`: the AC50 is 12.6 µM (active). Turning to `CCOc1ccc(C(=O)Cc2cc(OC)c(OC)cc2[N+](=O)[O-])cc1`, the “activity, negative = inhibition” value was -12.4%. `Nc1nccc(Nc2ccc(S(N)(=O)=O)cc2)n1`: the activity, negative = inhibition is -8.04% [at 11.4 µM]. Take `Oc1ccc2ccccc2c1C=NCc1c(O)ccc2ccccc12`: the AC50 is 1.58 µM (active). `C[C@]1(c2ccccc2)O[C@@H]2C[C@@H]3[C@@H]4CCC5=CC(=O)C=C[C@@]5(C)[C@]4(F)[C@H](O)C[C@]3(C)[C@@]2(C(=O)CO)O1`: the activity, negative = inhibition was -16.4% [at 2.29 µM]. On the same count and under the same terms, next, `CCOc1ccc(N(C(=O)/C=C/C(=O)Nc2cc(C)on2)C(C(=O)NC2CCCC2)c2ccccc2C)cc1` (configuration not stated): -14.5%. Consider `CCOC(=O)c1nnn(-c2nonc2N)c1-c1ccc(C)cc1`, for which the concentration at half-maximal activity (AC50) was 0.891 µM (active).

Take `CO[C@@H]1COC(=O)C/C=C\[C@H](C)[C@H](OC)COC(=O)[C@H]2CCCN2C(=O)C/C=C\[C@H]1C`: the activity, negative = inhibition was 1.02% [at 11.4 µM].

With `Cn1cccc1C(=O)N1CCC[C@@]2(CCN(C(c3ccccc3)c3ccccc3)C2)C1`, the AC50 was 20 µM (active). On to `C=CC[C@@H]1C=C[C@H](O/N=C(\C)CCN2CCc3nc(-c4ccccc4)c(-c4ccccc4)cc3C2)[C@H](CO)O1`, for which the activity, negative = inhibition was 5.54% [at 11.4 µM]. The same measure, in the same setting: then `CN(C)CCCCN1CCc2c(n(C)c3ccccc23)C1=O`, with -14.1% [at 2.29 µM]. Consider `CCn1c(SCC(=O)Nc2nc3ccc(C)cc3s2)nc2c(c1=O)SC(C)C2` (configuration not stated), for which the AC50 is 1.58 µM (active). For the molecule `COc1ccc(NC(=O)N2CC[C@@]3(CCCN(C(=O)c4cc(C(F)(F)F)cc(C(F)(F)F)c4)C3)C2)cc1`, the “activity, negative = inhibition” value was -18.6%. On to `CN(Cc1ccco1)c1cc(-c2cccc(C#N)c2)ncn1`, for which the AC50 is 0.794 µM (active). Consider `Oc1ccc([C@@H]2CNCc3sccc32)cc1O`, for which the “activity, negative = inhibition” value was 3.98%. Turning to `O=c1oc2c(CN3CCOCC3)c(O)ccc2c2ccccc12`, the AC50 was 1.26 µM (active). For `CN(C)C(=O)c1ccc(-c2nc(NCc3cccs3)c3ccccc3n2)cc1`, the concentration at half-maximal activity (AC50) was 12.6 µM (active). As for `CC1=C(C(=O)OCc2ccccc2)C(c2ccc(Cl)cc2)NC(=O)N1CCCCCC(=O)O` (configuration not stated), the AC50 is 25.1 µM (active). In the case of `CN(C)CC(O)COc1cccc(OCC(O)CN(C)C)c1` (configuration not stated), the “activity, negative = inhibition” value was -1.71%. As to `Cc1oc(-c2ccccc2Cl)nc1CSCC(=O)NC1CC1`, the AC50 is 15.8 µM (active). Same read-out and setting: then `O=C(NNS(=O)(=O)c1ccc(Cl)cc1)C1CCN(Cc2ccccc2)CC1`, with “inactive”; and `Cc1cnc(CNc2ccnc(-c3c(C)noc3C)n2)cn1`, with 12.6 µM (active); and `CCOc1ccc(C(F)(F)F)cc1NC(=O)c1ccc(OC)c([N+](=O)[O-])c1`, with 3.55 µM (active). Consider `CC(C)c1cccc2cc3c(nc12)-c1cccc(=O)n1C3`, for which the AC50 is 0.501 µM (active). With `Cc1ccc(-c2nnc(-c3ccccc3S(=O)(=O)Cc3ccc(Cl)cc3)o2)cc1`, the “activity, negative = inhibition” value is -27.6%.

With `CCCC[C@]1(C2CCCC2)Cc2cc(OCC(=O)O)c(Cl)c(Cl)c2C1=O`, the “activity, negative = inhibition” value was -9.78%. With `CC(C)(C)C(=O)NC(Nc1cccc2cccnc12)C(Cl)(Cl)Cl` (configuration not stated), the AC50 was 20 µM (active). With `CC(=O)N(NC(=O)c1ccccc1Cl)C1CC(=O)N(c2ccc(C)cc2)C1=O` (configuration not stated), the “activity, negative = inhibition” value is 5.79%. Turning to `CC(=O)N[C@@H](c1ccccc1)[C@]1(C)C[C@H]1[C@@H](C)C(=O)Nc1ccc2ccccc2c1`, the AC50 is 12.6 µM (active). Consider `Cc1ccc(C(=O)N/N=C\c2cccn2C)cn1`, for which the AC50 is 12.6 µM (active). With `Cc1ccc(C(=O)O)cc1N1C(=O)c2cccc3cc(Br)cc(c23)C1=O`, the “activity, negative = inhibition” value was -9.48%.

Consider `CC(C)C(NC(=O)C12CC3CC(CC(C3)C1)C2)C(=O)NC1=NCCS1` (configuration not stated), for which the “activity, negative = inhibition” value was -16.5%. Take `CC1=NN(c2ccccc2)C(=O)/C1=C\N1CC(C)OC(C)C1` (configuration not stated): the “activity, negative = inhibition” value is -23.7%. Regarding `O=C(O)[C@@H]1[C@@H](C(=O)NCc2ccncc2)[C@@H]2C=C[C@@H]1O2`, the AC50 was 5.01 µM (active). Turning to `CCCc1c(-c2ccc(O)cc2)nn(-c2ccc(O)cc2)c1-c1ccc(O)cc1`, the AC50 is 20 µM (active). Consider `Cc1nc2ncnn2c(C)c1CCC(=O)N1CCN(C(=O)c2ccco2)CC1`, for which the “activity, negative = inhibition” value is 2.36%.

For `CSc1ccc(S(=O)(=O)Nc2ccc3c4c(cccc24)CC3)cc1`, the AC50 was 25.1 µM (active). With `Cc1cc(C)n(-c2nc(NC(C)C)nc(NC(C)C)n2)n1`, the AC50 is 10 µM (active).
